Each structure is given as a SMILES string. This is part of a sample that, as a whole, favours compounds with a hit. Of some 83,000 tested, about 20% had one in any assay.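 Growth was measured after 48 h exposure to one concentration of compound in 96-well plates. Values under 10 count as active.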 Unmarked numbers belong to inactive results. The source made the active and inactive calls.

Test systems include T-47D breast; BT-549 breast; MDA-MB-435 melanoma; SW-620 colon; MCF7 breast; HCT-116 colon; HCC-2998 colon; KM12 colon.
Common to all, as to test: NCI-60 one-dose screen, 48 h (100 = growth as untreated, 0 = no growth, -100 = all killed)
What all share (conditions): 10 µM unless noted

Take `C=CCOC(=O)C1=C(C)NC2=C(C(=O)CC(C)(C)C2)C1c1ccc(OC)cc1` (stereo not given): the growth was 99% in the experiment with T-47D breast; 94.1% in the experiment on BT-549 breast; 105% in the experiment on MDA-MB-435 melanoma; 98.9% in the experiment on SW-620 colon; 97.4% in the experiment with MCF7 breast; 88.8% in the experiment with HCT-116 colon. The growth with HCC-2998 colon was 116%; in the experiment with KM12 colon, 94.8%.

With `NNc1ccc(S(N)(=O)=O)cc1`, the growth with T-47D breast is 89.4%; in the experiment on BT-549 breast, 101%; in the experiment on MDA-MB-435 melanoma it was 104%; with SW-620 colon, 97.3%; with MCF7 breast, 98%; in the experiment with HCT-116 colon, 90.7%. Also, the growth with HCC-2998 colon was 86.8%; in the experiment on KM12 colon it was 105%.

For the molecule `C#CCNc1nc(NCCNC(=O)CCl)nc(N(C)CCCCc2ccccc2)n1`, the growth in the experiment on T-47D breast is 93%; in the experiment with BT-549 breast, 76.3%; in the experiment on MDA-MB-435 melanoma, 98.7%; with SW-620 colon, 97.9%; in the experiment with MCF7 breast, 86%; in the experiment on HCT-116 colon, 79.1%. Besides, the growth with HCC-2998 colon is 108%; with KM12 colon, 99.1%.

Regarding `COc1ccc(/C(C)=N/NC(=O)c2ccc(S(C)(=O)=O)cc2)cc1OC`, the growth with T-47D breast is 82.6%; in the experiment on BT-549 breast, 96%; with MDA-MB-435 melanoma, 112%; in the experiment with SW-620 colon, 103%; in the experiment with MCF7 breast, 92.9%; in the experiment with HCT-116 colon it was 84.7%. The growth in the experiment on HCC-2998 colon is 104%; in the experiment on KM12 colon it was 103%.

With `O=S(=O)(Nc1ccc2ccccc2c1)N1CCCCC1`, the growth was 50.3% in the experiment with T-47D breast; 47.3% in the experiment on BT-549 breast; -0.27% (active) with MDA-MB-435 melanoma; 41% with SW-620 colon; 49% with MCF7 breast; 55% in the experiment on HCT-116 colon. The growth is 45.3% with HCC-2998 colon and 39.7% in the experiment with KM12 colon.

Turning to `CC1=CC(=O)OC1C/C=C(\C)CCC1[C@@]2(C)CCC[C@@](C)(C(=O)O)C2CC[C@@]1(C)O` (stereo not given in full), the growth is 87.3% in the experiment with T-47D breast; 67.3% with BT-549 breast; 16.7% in the experiment with MDA-MB-435 melanoma; 32.4% in the experiment on SW-620 colon; 28.8% in the experiment with MCF7 breast; 27.9% with HCT-116 colon. Besides, the figures for the growth in the experiment with HCC-2998 colon and in the experiment on KM12 colon were 44% and 26.4%, respectively.

For the molecule `CCN(CC)CCNC(=O)C(F)(F)C(F)(F)C(F)(F)F`, the growth with T-47D breast is 110%; in the experiment with BT-549 breast, 98.7%; in the experiment on MDA-MB-435 melanoma, 109%; with SW-620 colon, 104%; with MCF7 breast, 108%; with HCT-116 colon it was 96.2%. In addition, the values for the growth in the experiment with HCC-2998 colon and in the experiment with KM12 colon were 105% and 101%, respectively.

Turning to `O=C(NNC(=O)c1cccc(Cl)c1)c1ccccc1`, the growth with T-47D breast was 103%; in the experiment on BT-549 breast, 111%; in the experiment with MDA-MB-435 melanoma, 103%; in the experiment on SW-620 colon, 106%; in the experiment on MCF7 breast, 105%; in the experiment on HCT-116 colon, 107%. Further, the growth in the experiment with HCC-2998 colon was 105%; in the experiment with KM12 colon, 111%.

As for `Cc1ccncc1NC=O`, the growth in the experiment on T-47D breast is 102%; with BT-549 breast, 132%; in the experiment with MDA-MB-435 melanoma, 105%; in the experiment on SW-620 colon, 99.2%; in the experiment on MCF7 breast, 95.9%; in the experiment on HCT-116 colon, 108%. Moreover, the growth is 113% with HCC-2998 colon and 103% with KM12 colon.

As for `CCCCCCCCCCCCCCCCCC1=NCCN1CCO`, the growth in the experiment on T-47D breast was 95%; in the experiment on BT-549 breast, 91.5%; in the experiment with MDA-MB-435 melanoma it was 101%; in the experiment on SW-620 colon, 65.2%; in the experiment on MCF7 breast it was 74.3%; in the experiment with HCT-116 colon, 65.1%. In the experiment with HCC-2998 colon, the growth is 61.3%.

As for `CC(C)(C)OC[C@@H]1N=C(c2ccc(Br)cc2)Nc2nc3ccccn3c2C1=O`, the growth is 61.9% in the experiment on T-47D breast; 72.5% in the experiment on BT-549 breast; -13.8% (active) in the experiment on MDA-MB-435 melanoma; 40.3% in the experiment on SW-620 colon; 27.8% in the experiment with MCF7 breast; 43.7% in the experiment with HCT-116 colon. For the same molecule, the growth is 90.9% in the experiment on HCC-2998 colon and 49% with KM12 colon.

As to `CN1C(=O)N(C)C2C1NN=c1s/c(=C\c3ccsc3)c(=O)n12` (stereo not given), the growth in the experiment with T-47D breast is 44.3%; with BT-549 breast it was 37%; in the experiment on MDA-MB-435 melanoma it was -3.38% (active); with SW-620 colon, 26.6%; in the experiment with MCF7 breast, 15.2%; in the experiment on HCT-116 colon, 18.5%. Further, the growth was 73.7% with HCC-2998 colon and 18.9% with KM12 colon.

Consider `CC1OC(n2c3ccccc3c3c4c(c5c6ccccc6[nH]c5c32)C(=O)N(CCN2CCOCC2)C4=O)CC(O)C1O` (stereo not given), for which the growth in the experiment with T-47D breast was 11%; in the experiment with BT-549 breast, 36.9%; in the experiment on MDA-MB-435 melanoma, 41.5%; with SW-620 colon, 27.8%; with MCF7 breast, 13.3%; with HCT-116 colon, 24.3%. The results for the growth with HCC-2998 colon and with KM12 colon were 30% and 30.7%, respectively.

For `O=C1SCN(Cc2ccccc2)CN1Cc1ccccc1`, the growth in the experiment on T-47D breast is 52.2%; with BT-549 breast it was 131%; in the experiment on MDA-MB-435 melanoma, 73.3%; in the experiment with SW-620 colon it was 34.3%; in the experiment on MCF7 breast it was 22.1%; in the experiment on HCT-116 colon, 70.5%. Further, the growth in the experiment on HCC-2998 colon was 115%; in the experiment on KM12 colon it was 32.4%.

Consider `O=C(Nc1ccncc1)C(=O)c1cn(S(=O)(=O)c2cccc(Cl)c2F)c2ccccc12`, for which the growth in the experiment on T-47D breast was 74.2%; in the experiment on BT-549 breast, 62.1%; in the experiment on MDA-MB-435 melanoma it was 8.25% (active); in the experiment with SW-620 colon it was 59.6%; with MCF7 breast, 35.2%; in the experiment with HCT-116 colon it was 31.3%. For the same molecule, the figures for the growth in the experiment with HCC-2998 colon and in the experiment on KM12 colon were 66.4% and 63.1%, respectively.

For `O=C1/C(=C/c2ccccc2)SC(=Nc2ccccc2)N1Nc1ccccc1`, the growth in the experiment with T-47D breast is 5.78% (active); in the experiment on BT-549 breast, -19.3% (active); in the experiment on MDA-MB-435 melanoma it was -25.4% (active); in the experiment on SW-620 colon, 13.1%; with MCF7 breast, 1.62% (active); in the experiment with HCT-116 colon, -23.4% (active). In addition, the growth in the experiment with HCC-2998 colon is 20.3%; with KM12 colon, 3.45% (active).

With `C=C[C@H]1CCC/C=C/[C@@H]2C[C@H](O)C[C@H]2[C@H](O)/C=C/C(=O)O1`, the growth in the experiment on T-47D breast is -14% (active); in the experiment on BT-549 breast, 0.705% (active); with MDA-MB-435 melanoma it was 15%; in the experiment with SW-620 colon it was -63.8% (active); in the experiment with MCF7 breast, -50.1% (active); with HCT-116 colon, -76.9% (active). Also, the growth in the experiment on HCC-2998 colon was -62.4% (active); with KM12 colon, -59.2% (active).

For the origin of these results see PubChem BioAssay (NCI).
